The values below come from PubChem BioAssay (NCATS).

Inconclusive results are not listed. The source made the active and inactive calls. Calls follow the shape of the dose curve; as a rule, active = well fitted cell-killing curve with a large enough effect; inconclusive = small, poorly fitted or top-dose-only effect; inactive = flat fitted curve, though single readings scatter.
% is scaled to controls: 0 for no effect and ±100 for the full control effect; potency is read from the fitted curve at half-maximal effect.

The nature of this experiment: Panc-1005 Cancer Cell Toxicity qHTS against the NCATS CANVASS Library (AID 1347349). Also: nearly all actives have a fitted effect of over 60% in size. The following applies: Panc-1005 viability, CellTiter-Glo luminescence, 72 h; series mostly up to 38.3 µM; activity change, negative = cytotoxicity: at the top concentration. From the text: Natural products and their derivatives continue to be wellsprings of nascent therapeutic potential. However, many laboratories have limited resources for biological evaluation, leaving their previously isolated or synthesized compounds largely or completely untested. To address this issue, the Canvass library of natural products was assembled (https://tripod.nih.gov/canvass), in collaboration with academic and industry researchers, for quantitative high-throughput screening (qHTS) across a diverse set of cell-based and biochemical assays. The pure (>85% purity by liquid chromatography/mass spectrometry [LC/MS]) Canvass library of 346 natural products were submitted by 45 academic laboratories and companies around the world. We collected pure natural products to circumvent deconvolution and structure elucidation due to time and resource limitations. The library was formatted into 1536-well plates and evaluated in 50 qHTS (in an 11-pnt concentration series) bioassays with broad scope of disease-relevant mechanisms. The resulting data set from 50 different assays was then systematically analyzed to identify overall trends and specific natural products with interesting biological activities. Reported herein are the results of each individual qHTS and their corresponding assay protocol. National Center for Advancing Translational Sciences (NCATS), Rockville, MD National Institute of Health (NIH), Bethesda, Maryland
Cancer Cell Toxicity protocol for cell lines COV-362, OV-KATE, OV-SAHO, UWB1.289, UWB1.289-WTBRCA1, HEK-293, HPAF-II, Panc-1005, SW1088, or U-118MG. 1. In a 1536 well, white solid bottom tissue culture plates (Corning 7494), corresponding cells (COV-362, OV-KATE, OV-SAHO, UWB1.289, UWB1.289-WTBRCA1, HEK-293, HPAF-II, Panc-1005, SW1088, or U-118MG) were dispensed in each well at a final concentration of 1000 cells / well (6uL volume) using the Multidrop Combi (Thermo Fisher Scientific) dispenser. 2. The plates were incubated for 4 hours at 37 degrees C/5% CO2/95% Rh. 3. Compounds were pin transferred (~23nL volume) via Wako Pin-tool (Wako Automation, Richmond VA) equipped with a 1536 pin head. The assay plates were treated with compounds in an 11-pnt concentration series with a final concentration range of […] to 85uM. 4. Bortezomib was used as a single dose control (0.5mM column 4, rows 1 - 32) at a final concentration of 1.9uM and as a 16pnt titration (1mM; 1:2 dilution; 16-points; n = 2; column 3, rows 1 - 32) with final concentration range of 0.1nM - 3.8uM. 5. The assay plates were incubated for 72 hours at 37 degrees C/5% CO2/95% Rh. 6. 3uL CellTiter-Glo detection reagent was then added to the plates (columns 2 - 48, rows 1 - 32) and incubated at room temperature for additional 15min. 7. Luminescence signal was acquired via the ViewLux plate reader (PerkinElmer) using a clear filter, 2 second exposure and 2x binning settings.
Consider `CO[C@@H](/C=C/CC/C=C/C(=O)O)[C@@H](O)[C@H](C)/C=C(\C)[C@@H](O)[C@H](C)C(=O)CCCC1CC(=O)NC(=O)C1`, for which the “activity change, negative = cytotoxicity” value is -3.13% (inactive).

For the compound `C[C@@H]1CC[C@@H](c2ccoc2)N2C[C@@]3(CC[C@@H]12)CS[C@@]1(CC[C@H]2[C@H](C)CC[C@@H](c4ccoc4)N2[C@@H]1O)C3`, the Potency was 5.3 µM (active). For the compound `COC(=O)C1=C2Nc3ccccc3[C@@]23CCN2CC(C(C)=O)C1C[C@H]23` (some centres undefined), the “activity change, negative = cytotoxicity” value was -6.64% (inactive).

With `CC1=CC(=O)C2=C(C)C[C@H](O)[C@@H]3[C@H](OC(=O)[C@@H]3C)[C@@H]12`, the “activity change, negative = cytotoxicity” value is -3.44% (inactive). Turning to `C[C@]12CC(O)C3[C@@H](CCC4C[C@@H](O)CC[C@@]43CO)[C@@]1(O)CCC2C1=CC(=O)OC1` (some centres undefined), the “activity change, negative = cytotoxicity” value is 2.03% (inactive). Take `CO[C@@H](/C=C/CC/C=C/C(=O)O)[C@@H](O)[C@H](C)[C@@H](O)/C(C)=C/[C@H](C)C(=O)CCCC1CC(=O)NC(=O)C1`: the “activity change, negative = cytotoxicity” value was 5.01% (inactive).

Take `c1ccc2c3c([nH]c2c1)CNCC3`: the “activity change, negative = cytotoxicity” value is -24.9% (inactive). For `CCN1C[C@]2(C)CC[C@H](O)[C@]34C1C(C[C@H]23)[C@@]12CC[C@H](CC14)[C@](O)(COC(=O)c1ccc(OC)c(OC)c1)[C@H]2O` (some centres undefined), the “activity change, negative = cytotoxicity” value is -21.7% (inactive). On to `CCC(=O)CCCCC[C@@H]1NC(=O)[C@H]2CCCCN2C(=O)[C@H]([C@@H](C)CC)NC(=O)[C@H](Cc2cn(OC)c3ccccc23)NC1=O`, for which the Potency was 0.668 µM (active). For `CCC[C@H]1CC[C@H]2[C@H](C)CCC[C@H]2N1`, the “activity change, negative = cytotoxicity” value is -12.9% (inactive).

As to `CCCCC[C@@H]1OC(=O)[C@@H](C)N(C)C(=O)[C@H](CCCCC)OC(=O)C(C)N(C)C(=O)[C@H](CCCCC)OC(=O)[C@@H](C)N(C)C(=O)[C@H](CCCCC)OC(=O)C(C)N(C)C1=O` (some centres undefined), the Potency is 8.41 µM (active). For `CC[C@@H]1CN2CC[C@@]3(O)C(=Nc4cccc(OC)c43)[C@@H]2C[C@@H]1/C(=C\OC)C(=O)OC`, the “activity change, negative = cytotoxicity” value was -0.71% (inactive). Take `O=C(c1ccccc1O)c1[nH]c(Cl)c(Cl)c1-n1c(C(=O)c2ccccc2O)cc(Cl)c1Cl`: the Potency is 2.11 µM (active).

Consider `CNCCc1ccc(O)cc1`, for which the “activity change, negative = cytotoxicity” value was -1.97% (inactive). Same read-out and setting: the same measure for `C/C=C1/CN2CC[C@]34C(=Nc5ccccc53)[C@@H]2C[C@@H]1[C@H]4C(=O)OC`: 1.42% [at 76 µM] (inactive); for `NCCc1ccccc1`: 6.12% (inactive); for `CN1C(=O)[C@]23CC4C(C)(C)[C@@]5(C[C@@]41CN2CC[C@@]3(C)O)C(=O)Nc1c5ccc2c1OC=CC(C)(C)O2` (some centres undefined): -15% (inactive). The same measure, in the same setting: the same measure for `CC1=CC2CC[C@@H]3[C@@H](C)C[C@H](C)[C@@H](C1)N23` (some centres undefined): 9.92% (inactive); for `CC[N@@+]1([O-])C[C@]2(C)CC[C@@H](O)[C@@]34C5C[C@H]6CC[C@@]5(C(C[C@H]23)C41)[C@H](O)[C@@]6(O)CO` (some centres undefined): 1.28% (inactive); for `CO[C@H](c1ccccc1)[C@H]1NC(=O)C(C)NC(=O)C(C[C@@H](C)CO)N(C)C(=O)[C@@H](C(O)c2cn(C(C)(C)C3CO3)c3ccccc23)NC(=O)C(C(C)C=C(C)C)NC(=O)C(CC(C)C)N(C)C(=O)C(C(C)C)NC1=O` (some centres undefined): -10.1% [at 22.9 µM] (inactive). In the case of `CC(=O)N[C@H]1CCN2CCC[C@H]12`, the “activity change, negative = cytotoxicity” value is -7.42% [at 85.4 µM] (inactive). Still for that read-out and setting: the same measure for `CNCCc1ccccc1`: 10% (inactive); for `CNCCc1c[nH]c2ccccc12`: -4.85% (inactive); for `CCCC[C@@H]1CC[C@H]2CCCC(CCC)N12` (some centres undefined): -7.29% (inactive). On the same count and under the same terms, the same measure for `COc1ccc(C23Oc4cc(OC)cc(OC)c4[C@](O)([C@H](c4ccccc4)C2C(=O)NCCCCNC(=O)c2ccccc2)[C@@H]3O)cc1` (some centres undefined): -5.01% (inactive); for `CN(C)Cc1c[nH]c2ccccc12`: 2.94% (inactive); for `CCN1C[C@]2(C)CC[C@@H](O)[C@]34C1[C@H](C[C@H]23)C12CCC(CC14)[C@](O)(CO)[C@H]2O` (some centres undefined): -3.66% (inactive). For `COc1ccc2c(c1)[nH]c1c(C)nccc12`, the Potency is 30.6 µM (active). For the compound `CC=C1CN(C=O)[C@H]2C[C@@H]1[C@@H](C(=O)OC)[C@@]13CCOC21Nc1ccccc13` (some centres undefined), the “activity change, negative = cytotoxicity” value is -5.53% (inactive).
